# Screening data deposited in PubChem by several laboratories.
# Mtb hypoxia rep = PubChem AID 1159583; hit rate 0.1% among 300,000; M. tuberculosis hypoxia-regulated fluorescent reporter, fluorescence; fluorescence inhibition, % (test concentration not listed); in the data active = fluorescence inhibition mostly above about 23%, no sharp cut-off; inactive = mostly below about 17%
# RecA splice inh = Mtb RecA intein splicing inhibitors, primary screen, biochemical, fluorescence, HTS. hit rate 0.75% among 290,000. cell-free RecA intein splicing. AID 2221, 2009. Protein RecA (Mycobacterium tuberculosis (strain ATCC 25618 / H37Rv)), P9WHJ3. inhibition, % (concentration not given with the values); in the data active = inhibition above about 30%; inconclusive = no clear call, values can overlap the other calls;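 also: 0% = vehicle wells and 100% = reference inhibitor control wells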
# Rv3671c protease = Rv3671c serine protease inhibitors, primary screen, biochemical, fluorescence polarization, M. tuberculosis H37Rv; inhibition, % at 5.96 µM; AID 2606, 2010; hit rate 0.048% among 320,000; in the data active = inhibition above about 38%;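 also: extracellular domain of Rv3671c used as enzyme; 0% = enzyme with DMSO and 100% = no enzyme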
# Mtb bLac sens = beta-lactam sensitization of Mtb H37Rv, H37Rv | M. tuberculosis H37Rv growth with meropenem, percent inhibition | inhibition, % at 25 µM | hit rate 0.27% among 330,000;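 also: growth measured after seven days incubation then overnight dye step; 0% = bacteria only wells and 100% = bacteria with antibiotic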
# Mtb UGM inh = M. tuberculosis UGM enzyme inhibitors, primary screen, biochemical, fluorescence polarization, single point; purified UGM, fluorescence polarization probe displacement; inhibition, % at 10 µM; AID 504406, 2011; UDP-galactopyranose mutase (Mycobacterium tuberculosis (strain ATCC 25618 / H37Rv)), …; hit rate 0.06% among 320,000; in the data active = inhibition above about 10%, passing the limit was not always enough; inconclusive = no clear call, values can overlap the other calls
# Target sequence (P9WIQ1 whole entry, looked up): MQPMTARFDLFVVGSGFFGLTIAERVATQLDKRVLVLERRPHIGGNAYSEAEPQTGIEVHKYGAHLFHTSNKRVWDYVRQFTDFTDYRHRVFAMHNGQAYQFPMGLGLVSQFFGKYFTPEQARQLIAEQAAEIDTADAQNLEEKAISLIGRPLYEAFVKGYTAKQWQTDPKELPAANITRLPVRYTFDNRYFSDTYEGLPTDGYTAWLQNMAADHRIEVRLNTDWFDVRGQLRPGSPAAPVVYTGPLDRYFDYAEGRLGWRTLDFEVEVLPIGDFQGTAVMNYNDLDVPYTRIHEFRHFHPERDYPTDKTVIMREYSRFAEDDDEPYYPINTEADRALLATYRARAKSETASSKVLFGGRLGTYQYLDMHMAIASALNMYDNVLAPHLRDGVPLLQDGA
# GFP chromo cs = counter-screen: blocks GFP chromophore formation, dose response, counter-screen, biochemical, fluorescence, homogeneous; shares compounds with RecA splice inh; EC50, µM; cell-free GFP chromophore formation; hit rate 83% among 2,100
# The depositor's hits bear a star; ? = inconclusive; nt = not tested or not shown. Hits are enriched below; roughly 0.77% of the tested compounds scored in any of these assays. Unless noted, no rule for the calls is given here.
SMILES,Mtb hypoxia rep,RecA splice inh,Rv3671c protease,Mtb bLac sens,Mtb UGM inh,GFP chromo cs
COc1ccc(C=Cc2nc(-c3ccccc3O)n(-c3ccccc3)n2)cc1,5,nt,nt,nt,nt,nt
CN1CCN(C2=C(Cl)C(=O)N(c3cccc(Cl)c3)C2=O)CC1,11,22,-17,-8,-3,nt
COc1ccc(C2CC(c3cccs3)=NN2C(=O)CCl)cc1OC (configuration not stated),nt,77*,5,99,0,4.5*
O=C1C(Cc2ccccc2)Nc2ncnc(N3CCc4ccccc4C3)c2N1Cc1ccc(Cl)cc1 (configuration not stated),nt,33*,-32,3,1,>38
O=C1/C(=N\S(=O)(=O)c2cccs2)C([n+]2ccccc2)=C([O-])c2ccccc21,-4,41*,-65,1,9,17*
CN(C(=O)CSc1nc2sc3c(c2c(=O)n1C)CCC3)C1CCS(=O)(=O)C1 (configuration not stated),0,nt,5,4,-3,nt
CCN1C(=O)C2C(c3ccc(C)cc3)N3C(=O)N(c4ccc(OC)cc4)C(=O)[C@@]3(CC)C2C1=O (some centres not stated),4,nt,nt,nt,nt,nt
COc1cc(/C=C2/SC(=S)N(Cc3ccccc3)C2=O)ccc1OCC(=O)O,nt,37*,-24,6,-2,33*
COC(=O)c1ccc(-n2c(C)nc3ccccc3c2=O)cc1,nt,3,2,-3,0,nt
CCOC(=O)c1ccc(NC2=CC(=O)C(=O)c3ccccc32)cc1,3,42*,-26,100,3,2.7*
O=[N+]([O-])c1ccc(O)c2cccnc12,6,nt,-5,1,2,nt
CC=CC=CC(=O)Nc1cccc(C2=NOC3(C2)CC(C(N)=O)N(C(=O)COc2ccc(Cl)cc2)C3)c1 (configuration not stated),6,nt,nt,nt,nt,nt
CC1CC[C@]2(C(=O)O)CC[C@]3(C)C(=CCC4[C@@]5(C)CCC(O)C(C)(C)C5CC[C@]43C)C2C1C (some centres not stated),-2,nt,nt,nt,nt,nt
CCC(C)C1CNCCN1CCc1cc(C(F)(F)F)cc(C(F)(F)F)c1 (configuration not stated),14,nt,nt,nt,nt,nt
Cc1nn(-c2ccccc2)c(N)c1C1(O)C(=O)N(C(C)C)c2ccccc21 (configuration not stated),9,5,8,3,0,nt
O=C1NC(=O)C(=Cc2ccccc2Oc2ccc(Cl)cc2)S1,0,nt,nt,nt,nt,nt
Cc1ccc(-n2nc(C(=O)NN)c(C)c(C#N)c2=O)cc1Cl,nt,11,-4,-3,-1,nt
COC(=O)C1=C(c2ccc(OC(F)(F)F)cc2)CC2CCC1N2C(=O)NC(C)C (configuration not stated),0,nt,nt,nt,nt,nt
CC(=O)Nc1ccc(S(=O)(=O)NC2=C(N3CCN(c4ccc(F)cc4)CC3)C(=O)c3ccccc3C2=O)cc1,5,45*,-79,6,-3,26*
CCOC(=O)c1c(NC(C)=O)sc2c1CCC(C=NCCCN(CC)CC)=C2Sc1ccccc1,nt,61*,-2,1,2,0.37*
Cc1cccc(C2C3C(=O)N(Cc4ccccc4)C(=O)C3[C@]3(Cc4ccccc4)C(=O)N(c4cccc(F)c4)C(=O)N23)c1 (some centres not stated),-5,nt,nt,nt,nt,nt
Cc1ccc(C(=O)C(OC(=O)CN2C(=O)c3ccccc3C2=O)c2ccccc2)cc1C (configuration not stated),9,31*,4,4,-1,>38
CCOC(=O)c1c(C)oc2c1c(C=NCCC(=O)O)c(O)c1ccccc12,9,34*,-20,1,-1,34*
COc1ccc(-c2c(-c3cc(OC)cc(OC)c3)n(C)c3ccc(Br)cc23)cc1,3,nt,12,-5,1,nt
O=C(Oc1ccc(N2C(=O)C3C4CCC(C4)C3C2=O)cc1)c1ccco1 (configuration not stated),7,30*,5,-3,-1,>38
SMILES,Mtb hypoxia rep,RecA splice inh,Rv3671c protease,Mtb bLac sens,Mtb UGM inh,GFP chromo cs
CSc1nc(-c2ccc(Cl)cc2)nn1C(=O)c1ccco1,3,38*,-4,60,1,>38
CC(OC(=O)c1cc(O)c2ccccc2c1O)C(=O)Nc1ccc(C(N)=O)cc1 (configuration not stated),6,73*,-25,-3,-1,5.2*
O=[N+]([O-])c1cccc(C(=Nc2ccccc2)NO)c1,5,8,4,9,0,nt
COC(=O)Cc1[nH]nc2c1C(c1ccc(O)c(OC)c1)C(C#N)=C(N)O2 (configuration not stated),10,77*,4,-3,-2,31*
Oc1c(C=NCc2ccc(F)cc2)[nH]c2ccc(Br)c(Cl)c12,nt,43*,-7,-7,3,6.1*
c1coc(-c2nnc(-c3ccco3)nn2)c1,2,58*,-23,1,0,9.1*
Cc1ccsc1C=C1SC(=O)N(CC(=O)N2CCOCC2)C1=O,-3,nt,nt,nt,nt,nt
CCOC(=O)c1cc2cc3ccccc3cc2[nH]1,-2,44*,-14,10,-2,>38
Cc1ccc(NC2=C(Cl)C(=O)OC2OC(=O)c2ccco2)c(C)c1 (configuration not stated),nt,nt,-6,?,0,nt
C#CCOCCOCCOCCNc1nc(N2CCN(C(=O)Cn3cc(CCCN=C(N)N)nn3)CC2)nc(N2CCN(C(=O)C(C(C)C)n3cc(CCO)nn3)CC2)n1 (configuration not stated),7,nt,nt,nt,nt,nt
COc1ccccc1Nc1cc2cc(Br)ccc2c(=O)[nH]1,3,47*,-121,-4,2,7.8*
COc1ccc(NC(=O)/C(C#N)=C/c2ccc[nH]2)c(OC)c1,-6,0,1,-3,-2,nt
CCN(CC)S(=O)(=O)c1ccc(NN=C(C#N)C#N)cc1,nt,38*,8,-5,0,27*
CN1C(=O)N(C)c2cccc3cccc1c23,-1,-1,-3,0,2,nt
COC(=O)[C@@H]1C[C@]2(OC(=O)c3ccccc3)C=CC(=O)C[C@@H]2N1C(=O)OCc1ccccc1,nt,56*,-3,-6,3,32*
COc1ccc(C2NC(c3ccc(OC)cc3OC)C(C)C(=O)C2C)c(OC)c1 (configuration not stated),10,51*,-2,-1,0,>38
CCCn1c(=O)[nH]c(=O)c2c1nc(-c1ccc(OC(F)F)c(OC)c1)n2CCOC,3,53*,-5,-17,1,>38
COC(=O)CCSc1cc(NCCOC(C)=O)c([N+](=O)[O-])c2nonc12,4,54*,-3,51,-5,24*
O=C(CCCCl)NC1=NN(c2ccccc2)C(=O)C1,5,nt,-18,-4,4,nt
CCN(Cc1ccccc1)S(=O)(=O)c1ccc(C(=O)N(CCCN(C)C)c2nc3cc(C)cc(C)c3s2)cc1,nt,31*,0,100,-1,>38
